# Records with an inconclusive call do not appear. Calls of active or inactive are those of the source. Rule as the data show it, unless noted: active = inhibition above about 30%; inactive = the rest.
# Legend:
# [1] = reducers of endogenous Her2 protein level, primary screen, SKBR3 breast tumor cells, AlphaScreen, ATP viability (AID 461;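 active = Her2 level under about 52% in both replicate screens, with viability over 70% of control, limit read from the data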;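 as to Her2 level: lower value means less Her2 protein in the cells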;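 as to viability: percent of carrier control wells set as 100% viability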); conditions: 18-24 h, measured here: SKBR3 viability, ATP luminescence, at 10 µM
# [2] = target: Receptor tyrosine-protein kinase erbB-2 (Homo sapiens) (UniProt P04626); assay: as above; conditions: 18-24 h, at 10 µM, stronger effect = lower value
# [3] = SK-BR-3 cell growth inhibitors, pilot screen, 24 h, human (AID 572;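 active = viability at or below 10% of carrier control in both of two separate runs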;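 also: compound exposure lasted between 18 and 24 h rather than exactly 24 h; 100% = carrier-treated control wells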); conditions: SK-BR-3 viability, CellTiter-Glo luminescence, at 10 µM, stronger effect = lower value
# [4] = HUVEC growth inhibition – cell-based, human, primary screen (AID 575;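 active = viability at or below 30% in both replicate assays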;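 also: 100% = median of untreated cell wells with 0.1% DMSO on each plate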); conditions: HUVEC proliferation, CellTiter-Glo luminescence, 72 h; at 10 µM; stronger effect = lower value
# [5] = growth inhibitors of H69AR lung tumor, primary screen, human, duplicate replicates (AID 580;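 active = viability at or under a set limit in both replicates, limit being median viability minus 3 SD, cut at about 48% in these data, passing the limit was not always enough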;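 also: 100% = mean luminescence of untreated wells and 0% = no signal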); conditions: H69AR lung tumor cells viability, ATP luminescence, 72 h; at 10 µM; stronger effect = lower value
# [6] = reversal of MRP1-mediated doxorubicin resistance, pilot screen, H69AR cells, doxorubicin co-treatment (AID 601;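 active = viability loss from added drug above about 55%, and viability with drug at most 40%, in both replicates, limit read from the data, passing the limit was not always enough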); conditions: CellTiter-Glo, 72 h, at 10 µM; for differential viability (reversal): stronger effect = higher value
# [7] = 384-well plate pilot, post-Golgi transport modulator project, inhibition of yeast transport mutant growth (AID 636; in the data active = inhibition above about 31%); conditions: absorbance 615 nm, about 18 h, stronger effect = higher value
# [8] = growth suppression of yeast trafficking mutant, preliminary HTS, modulators of trafficking downstream of Golgi apparatus project, 1536-format plate, OD 615 nm (AID 637); conditions: yeast transport mutant growth, absorbance 615 nm, 18 h; stronger effect = higher value
# [9] = OD615 S. cerevisiae growth inhibition, permissive medium, pilot counter-assay, permissive growth control for S. cerevisiae lifespan shortening project (AID 705;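 active = growth inhibition above 25% in both replicates, a cutoff set 3 SD above the mean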); conditions: OD615, 24 h, at 10 µM, stronger effect = higher value
# [10] = Restrictive medium S. cerevisiae growth inhibition, OD615, pilot screen of yeast lifespan reduction project, restrictive growth control (AID 706;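 active = growth inhibition above a set limit, 3 SD over mean compound inhibition, in both replicates, cut at about 43% in these data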;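 also: modified DeaD lifespan yeast strain shifted to restrictive glucose medium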); conditions: OD615, 48 h, at 10 µM, stronger effect = higher value
# [11] = viability gain of MRP-1-high H69AR cells under doxorubicin, pilot screen, MRP-1 activator project, CellTiter-Glo, duplicate (AID 807;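 active = viability increase at or above a cutoff of the median across tested compounds plus 3 SD, cut at about 8.5% in these data, passing the limit was not always enough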;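 also: compound pretreatment 18-22 h then 72 h combined with doxorubicin; 0% = doxorubicin alone and 100% = vehicle without doxorubicin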); conditions: H69AR viability with doxorubicin, CellTiter-Glo luminescence; at 10 µM; stronger effect = higher value
# [12] = growth suppression of beta-catenin knockout HCT116, pilot screen, human colon tumor cells (AID 823;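 active = cell viability at or below a set limit in both duplicate runs, the limit being the all-compound median minus 4 SD, cut at about 23% in these data, passing the limit was not always enough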;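 also: 0% = wells killed by 20 µM Hyamine and 100% = untreated DMSO cell wells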); conditions: CellTiter-Glo, 60 h, at 10 µM, stronger effect = lower value
# [13] = growth suppression of PTEN-deleted HCT116, pilot screen, cell-based, HCT116 clonal line, CellTiter-Glo (AID 824;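 active = viability at or below 27.92% in each of two runs, the all-compound median minus 4 SD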;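 also: 0% = 20 µM Hyamine control and 100% = vehicle cell control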); conditions: 60 h, at 10 µM, stronger effect = lower value
# [14] = inhibitors of the yeast RAM network, pilot screen, dse1pr::URA3 reporter, 5-FOA selection (AID 869;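 active = inhibition over a set limit, the all-compound mean plus 3 SD, in both replicate runs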;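 also: 0% = DMSO wells with no growth and 100% = 10 µM 1-NA-PP1 with full growth; RAM network block rescues cells from 5-FOA so hits raise OD615 growth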); conditions: S. cerevisiae dse1pr::URA3 5-FOA growth, OD615, 2 d; at 10 µM; stronger effect = higher value; strain carries analog-sensitive mutant Cbk1 kinase
# [15] = RAM signaling pathway blockade in yeast – S. cerevisiae, Pdr1DBD-CYC8 efflux-inhibited sensitized strain, primary screen (AID 1298;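 active = RAM network inhibition above 8.4% in each of two replicates, 3 SD over the compound average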;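 also: 0% = DMSO untreated cells without growth and 100% = 10 µM 1-NA-PP1 full growth; higher means more yeast growth rescued from 5-FOA killing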); conditions: S. cerevisiae cbk1-as DSE1-URA3 strain, 5-FOA growth OD615, 2 d; at 50 µM; stronger effect = higher value
# [16] = H69AR cells + 2 uM doxorubicin, measured here: viability with 2 uM doxorubicin, stronger effect = lower value
# [17] = H69AR cells, compound alone cytotoxicity
# Receptor tyrosine-protein kinase erbB-2 (Homo sapiens), sequence (P04626 whole entry, looked up): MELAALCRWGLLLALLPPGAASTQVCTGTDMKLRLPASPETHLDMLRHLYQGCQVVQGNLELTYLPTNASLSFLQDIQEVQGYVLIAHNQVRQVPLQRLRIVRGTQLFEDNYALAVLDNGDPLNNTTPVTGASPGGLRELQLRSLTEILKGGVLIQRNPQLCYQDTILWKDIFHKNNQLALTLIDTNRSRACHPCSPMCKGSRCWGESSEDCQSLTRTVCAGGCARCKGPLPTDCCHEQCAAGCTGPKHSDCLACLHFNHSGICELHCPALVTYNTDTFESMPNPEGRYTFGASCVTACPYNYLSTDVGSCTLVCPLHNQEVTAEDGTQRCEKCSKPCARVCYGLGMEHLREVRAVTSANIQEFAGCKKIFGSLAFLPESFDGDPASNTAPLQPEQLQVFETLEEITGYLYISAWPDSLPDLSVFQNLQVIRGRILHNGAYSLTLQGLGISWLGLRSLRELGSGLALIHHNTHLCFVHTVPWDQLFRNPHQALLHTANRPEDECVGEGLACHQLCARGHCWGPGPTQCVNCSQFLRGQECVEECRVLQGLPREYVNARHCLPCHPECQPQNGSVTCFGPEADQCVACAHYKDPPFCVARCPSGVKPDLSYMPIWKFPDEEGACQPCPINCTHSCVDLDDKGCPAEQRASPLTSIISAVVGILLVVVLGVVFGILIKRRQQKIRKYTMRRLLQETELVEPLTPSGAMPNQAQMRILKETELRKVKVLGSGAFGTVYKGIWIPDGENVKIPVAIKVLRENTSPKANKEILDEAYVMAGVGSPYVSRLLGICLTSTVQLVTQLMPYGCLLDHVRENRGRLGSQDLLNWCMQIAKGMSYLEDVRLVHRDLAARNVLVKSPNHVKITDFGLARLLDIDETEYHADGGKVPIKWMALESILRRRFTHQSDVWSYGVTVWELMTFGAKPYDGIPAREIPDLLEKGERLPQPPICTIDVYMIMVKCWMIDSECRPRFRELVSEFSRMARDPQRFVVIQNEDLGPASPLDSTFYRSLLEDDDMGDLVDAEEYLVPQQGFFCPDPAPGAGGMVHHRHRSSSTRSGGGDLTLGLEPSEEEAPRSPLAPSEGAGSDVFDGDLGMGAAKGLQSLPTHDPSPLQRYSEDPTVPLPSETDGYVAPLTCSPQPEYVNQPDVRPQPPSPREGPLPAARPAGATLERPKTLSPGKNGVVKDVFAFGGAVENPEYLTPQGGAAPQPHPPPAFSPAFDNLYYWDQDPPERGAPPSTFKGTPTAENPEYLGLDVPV
SMILES,viability [1] [%],Her2 level [2],viability [3],viability [4],viability [5],differential viability (reversal) ([6]; H69AR cells + 2 uM doxorubicin),"viability [6, 16] [%]","viability [6, 17] [%]",inhibition [7],inhibition [8],growth inhibition [9],growth inhibition [10],viability increase [11],viability [12],viability [13],inhibition [14],RAM network inhibition [15]
CC(CC(=O)NC1CCSC1=O)c1ccccc1 (stereo not given),97,87.5% (inactive),97% (inactive),89.2% (inactive),113% (inactive),1.77% (inactive),111,113,-4.32% (inactive),0% (inactive),3.53% (inactive),6.91% (inactive),2.46% (inactive),96.5% (inactive),95.9% (inactive),0.235% (inactive),1.17% (inactive)
CCOC(=O)N1CCN(Cc2nc3c(c(=O)n(C)c(=O)n3C)n2Cc2ccccc2)CC1,104,106% (inactive),104% (inactive),96.3% (inactive),89.1% (inactive),10.5% (inactive),78.7,89.1,-2.13% (inactive),2.62% (inactive),-8.18% (inactive),-4.35% (inactive),-4.1% (inactive),97.3% (inactive),98% (inactive),0.61% (inactive),4.53% (inactive)
CC(=O)NC(CCS(C)(=O)=O)C(=O)Nc1cccc(C)c1 (stereo not given),88.5,121% (inactive),88.5% (inactive),89.3% (inactive),94.1% (inactive),1.42% (inactive),92.7,94.1,1.87% (inactive),1.83% (inactive),-12.4% (inactive),-11.9% (inactive),0.75% (inactive),103% (inactive),100% (inactive),1.04% (inactive),2.51% (inactive)
Cc1ccc2oc(=O)c3cnn(CC(=O)NCCC(C)C)c3c2c1,84.5,102% (inactive),84.5% (inactive),95.2% (inactive),88.1% (inactive),15.4% (inactive),72.6,88.1,-0.26% (inactive),-1.67% (inactive),2.22% (inactive),-6.28% (inactive),-1.72% (inactive),105% (inactive),100% (inactive),1.22% (inactive),6.67% (inactive)
Cc1cc(C)c(NC(=O)CSc2nc3c(c(=O)n2C)SC(C)C3)c(C)c1 (stereo not given),93.5,118% (inactive),93.5% (inactive),96.7% (inactive),90% (inactive),-6.17% (inactive),96.2,90,-2.67% (inactive),10% (inactive),-7.85% (inactive),-17.5% (inactive),-0.13% (inactive),85.7% (inactive),77.5% (inactive),1.58% (inactive),4.95% (inactive)
CC(=O)NCc1nc2ccccc2n1C(C)C,104,108% (inactive),104% (inactive),84.2% (inactive),92.3% (inactive),10% (inactive),82.3,92.3,-4.93% (inactive),-4.83% (inactive),-13.7% (inactive),-29.9% (inactive),-0.81% (inactive),105% (inactive),95.5% (inactive),0.84% (inactive),3.6% (inactive)
CCCCNC(=O)Cn1c(=O)n(C)c2ccccc21,105,96.5% (inactive),105% (inactive),84.4% (inactive),88.5% (inactive),-2.7% (inactive),91.2,88.5,-5.07% (inactive),-2% (inactive),-9.7% (inactive),-4.06% (inactive),-0.03% (inactive),106% (inactive),101% (inactive),1.49% (inactive),-1.79% (inactive)
C=C(Cl)COc1ccc2c(C)cc(=O)oc2c1,108,92.5% (inactive),108% (inactive),102% (inactive),101% (inactive),-2.75% (inactive),103,101,1.89% (inactive),-5.56% (inactive),-6.04% (inactive),5.47% (inactive),-0.42% (inactive),97.8% (inactive),84% (inactive),0.795% (inactive),0.1% (inactive)
O=C(c1cc(C2CC2)on1)N1CCN(C(c2ccccc2)c2ccccc2)CC1,84.5,95.5% (inactive),84.5% (inactive),113% (inactive),87.7% (inactive),-6.88% (inactive),94.6,87.7,0.9% (inactive),-0.83% (inactive),-17.5% (inactive),-18.4% (inactive),2.29% (inactive),90.9% (inactive),76.8% (inactive),0.66% (inactive),7.26% (inactive)
COC(=O)CN1C(=O)C(O)(CC(=O)c2ccc(C)cc2)c2cc(Br)ccc21 (stereo not given),102,96.5% (inactive),102% (inactive),88.2% (inactive),81.6% (inactive),-11.8% (inactive),93.3,81.6,-0.27% (inactive),-1.5% (inactive),-15.5% (inactive),2.94% (inactive),-0.78% (inactive),91% (inactive),92.5% (inactive),1.67% (inactive),2.87% (inactive)
